In the library only some 4% were active in any assay of this set; here they are far more common.
Mtb betalactam – beta-lactam sensitization of Mtb H37Rv; inhibition, % at 25 µM; M. tuberculosis H37Rv growth with meropenem, percent inhibition; 0.27% of 330,000 active; AID 434955; call rule not given here;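 also: growth measured after seven days incubation then overnight dye step; 0% = bacteria only wells and 100% = bacteria with antibiotic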
RecA intein inh – blocks M. tuberculosis RecA intein splicing; P9WHJ3; cell-free RecA intein splicing, fluorescence; inhibition, % (concentration not given with the values); 0.75% of 290,000 active; AID 2221; in the data active = inhibition above about 30%; inconclusive = no clear call, values can overlap the other calls;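 also: 0% = vehicle wells and 100% = reference inhibitor control wells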
Mtb FBA inh – inhibits M. tuberculosis FBA enzyme; AID 588726; 2.3% of 360,000 active; purified M. tuberculosis FBA, fluorescence read-out; inhibition, % at 1 µM; P9WQA3; in the data active = inhibition above about 27%;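 also: 0% = vehicle and 100% = reference inhibitor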
Mtb UGM inh – inhibitors of M. tuberculosis UDP-galactopyranose mutase; P9WIQ1; purified UGM, fluorescence polarization probe displacement; inhibition, % at 10 µM; 0.06% of 320,000 active; in the data active = inhibition above about 10%, passing the limit was not always enough; inconclusive = no clear call, values can overlap the other calls
GDH-TPI inh – GDH-TPI coupled enzyme inhibition counter-screen. GDH-TPI coupled enzyme counterscreen, NADH absorbance. AID 588335. inhibition, % at 4.8 µM. 1.2% of 360,000 active; in the data active = inhibition above about 30%;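 also: 0% = DMSO wells and 100% = wells lacking the enzyme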
Rv3671c inh – Rv3671c (M. tuberculosis) protease inhibition; P9WHR9; inhibition, % at 5.96 µM; 0.048% of 320,000 active; in the data active = inhibition above about 38%;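 also: extracellular domain of Rv3671c used as enzyme; 0% = enzyme with DMSO and 100% = no enzyme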
Target sequence (P9WHR9 whole entry, looked up, the tested form may be a part): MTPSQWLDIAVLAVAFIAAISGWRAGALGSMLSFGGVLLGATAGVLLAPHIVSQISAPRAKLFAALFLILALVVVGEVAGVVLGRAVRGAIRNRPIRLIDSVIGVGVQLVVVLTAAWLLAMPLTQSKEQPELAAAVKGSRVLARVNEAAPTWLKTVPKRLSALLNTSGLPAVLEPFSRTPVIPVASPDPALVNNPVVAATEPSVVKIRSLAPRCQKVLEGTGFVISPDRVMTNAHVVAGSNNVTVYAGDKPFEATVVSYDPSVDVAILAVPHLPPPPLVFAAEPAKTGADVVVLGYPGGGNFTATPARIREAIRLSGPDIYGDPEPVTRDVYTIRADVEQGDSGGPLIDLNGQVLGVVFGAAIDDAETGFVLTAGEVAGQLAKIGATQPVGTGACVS
An asterisk follows results filed as active; i = inactive; ? = inconclusive; / = no result given; + = active, no number.

SMILES	Mtb betalactam	RecA intein inh	Mtb FBA inh	Mtb UGM inh	GDH-TPI inh	Rv3671c inh
COc1ccc2cc(CO)n(C)c2c1	92.2	/	0.8	-1.7	5.9	2.8
N#Cc1ccc(OC(=O)c2cnccn2)cc1	-5.8	1.2	0.9	0.7	-3.7	0.2
COc1ccc(/C=N/NS(=O)(=O)c2ccc(C)cc2)cc1OC(=O)c1ccccc1	-2.9	-5.1	128.5*	1.2	12.6	-28.6
COc1cc(-c2nc(-c3ccccc3)c(-c3cccs3)[nH]2)cc(OC)c1O	10.0	0.3	24.0	-2.4	20.9	9.8
CC(O)/C=C/C1OC(=O)CC1Nc1ccc(C=O)cc1 (stereo not drawn)	-3.6	-3.1	0.0	-0.5	34.3*	8.1
COc1cc2oc3ccccc3c(=O)c2cc1OC	-14.5	-1.8	+	1.4	21.6	7.1
CC(C)(C)C1CCC(=NNc2ccc(S(N)(=O)=O)cc2[N+](=O)[O-])CC1 (stereo not drawn)	3.3	-1.4	-3.5	-0.1	3.0	8.9
O=C(O)C1CCCC[C@H]1C(=O)Nc1ncc([N+](=O)[O-])s1 (stereo partly drawn)	-2.2	/	-0.7	1.5	30.9*	-1.1
CC(CC(=O)Nc1ccc2c(c1)c(=O)n(C)n2-c1ccccc1F)c1ccccc1 (stereo not drawn)	/	/	139.3*	/	11.0	/
CN(C)C(=O)COC(=O)c1cc(Cl)cc(Cl)c1N	-15.0	-6.0	127.4*	-0.7	5.2	1.4
CC(C)OC(=O)CSc1nnc(-c2ccccn2)n1C	-1.0	0.0	0.4	-0.5	1.3	-1.3
NC(=S)N/N=C/c1ccc(-c2cccc([N+](=O)[O-])c2)o1	93.1	-0.9	-1.7	2.9	50.0*	-4.3
O=C(N/N=C/c1ccc([N+](=O)[O-])cc1)c1cccc(N2CCCC2=O)c1	-3.3	-0.7	-2.9	-0.4	40.2*	2.7
CCNC(=O)COC(=O)c1ccc(NS(=O)(=O)c2ccc3c(c2)OCCO3)cc1	5.7	0.2	-0.8	-1.2	9.9	-2.2
CCOC(=O)C1(Cc2ccccc2Cl)CCN(C(=O)c2cc(C)on2)CC1	2.2	2.6	-0.8	4.0	4.3	-6.8
Cc1c(OCC(=O)OC(C)C)ccc2c3c(c(=O)oc12)CCC3	29.2	-2.1	12.5	8.3	17.3	-4.6
c1ccc(-c2ccc(-c3cn4c(n3)CCC4)cc2)cc1	/	6.7	157.6*	0.8	0.0	4.5
COc1cc(C2c3c([nH]c(=O)[nH]c3=O)Nc3ccc4ccccc4c32)ccc1O (stereo not drawn)	-0.8	/	9.2	2.2	6.3	12.0
COc1cc2c(cc1OC)CN(Cc1ccccc1)CC2	-4.9	-1.9	7.6	-2.3	16.9	1.6
COc1ccc(C/C(C)=N/NC(=S)Nc2ccc(C)c(C)c2)cc1	-4.5	2.9	3.5	-0.2	6.4	-8.0
CC(NC(=O)CN(C)Cc1cccc(F)c1)c1ccccc1 (stereo not drawn)	1.4	0.1	1.1	-1.2	8.3	-2.4
COc1ccc(S(=O)(=O)N2CCN(C(=S)NC3CCCCC3)CC2)cc1	1.6	/	-2.2	-3.5	-5.1	-11.2
COc1ccc(-n2ccnc2SCC(=O)NO)cc1	-10.3	-3.4	0.7	-0.5	5.3	13.2
CC1(C(=O)O)CC(C)(C(=O)O)CC(C)(C(=O)O)C1 (stereo not drawn)	-6.1	-0.2	-3.3	2.6	0.3	-5.4
COc1cccc(/C=N/Nc2nn3cnnc3c3ccccc23)c1O	95.1	-2.4	1.8	0.3	32.5*	14.7
SMILES	Mtb betalactam	RecA intein inh	Mtb FBA inh	Mtb UGM inh	GDH-TPI inh	Rv3671c inh
Cc1ccccc1NS(=O)(=O)c1ccc(C(=O)NCC2CCCO2)cc1 (stereo not drawn)	-18.6	0.1	1.2	/	-3.2	1.8
Cc1nc2nc(-c3cccs3)[nH]c2cc1Br	-9.0	1.5	6.7	0.3	53.1*	-6.9
CSc1ccc(/C=C2\CCn3c2nc2cc(C(=O)O)ccc2c3=O)cc1	2.4	-23.9	7.3	1.7	63.0*	-11.3
CCCCCn1c(CNC(=O)COC)nc2ccccc21	-2.1	3.4	-1.0	0.2	19.9	-4.3
Cn1nccc1C(=O)NC1CCCc2c1cnn2-c1cc(F)cc(F)c1 (stereo not drawn)	6.3	2.9	+	-1.6	7.7	-2.0
O=[N+]([O-])c1ccc(Cl)cc1Sc1nc2ccccc2o1	-5.7	4.2	-4.0	1.5	4.0	-5.6
COc1ccc(-n2c(O)c(/C=C3\C=Nc4ccc(Br)cc43)c(=O)[nH]c2=O)cc1	9.0	4.4	3.4	40.6*	-5.6	-14.2
Cc1cccn2c(=O)c3cc(C(=O)NCc4ccc(F)cc4)c(=N)n(CC4CCCO4)c3nc12 (stereo not drawn)	6.7	i	+	-0.4	0.4	-9.6
O=C(Nc1nccs1)c1ccc(-c2ccc(Cl)cc2)o1	98.6	-0.8	1.0	-0.2	54.3*	-15.1
Cc1ccc(C(=O)N/N=C\c2cccnc2)s1	-12.1	1.7	-1.3	-1.3	8.2	-1.4
Oc1ccc(C=Nc2ccccc2-c2nc3ccccc3[nH]2)cc1	1.1	-6.8	+	-1.7	19.9	0.8
Cc1c(Cc2ccc3c(c2)OCO3)sc(NC(=O)C(C)(C)C)c1C#N	-6.4	-1.4	4.3	-2.1	12.0	7.9
Cc1ccc(C2C3=C(CC(C)(C)CC3=O)N(CCN3CCOCC3)C3=C2C(=O)CC(C)(C)C3)cc1	-2.6	-313.2	29.4*	-0.8	7.1	-0.4
Cc1c(C(=O)N2CCOCC2)c(S(=O)(=O)Nc2cccc(Br)c2)c(C)n1C	7.1	-2.6	0.6	4.0	7.6	9.8
FC(F)(F)c1cc(C(F)(F)F)c2ccc(N3CCN(c4ncccn4)CC3)nc2n1	-8.3	-4.7	-2.3	1.6	1.9	-0.5
Cc1ccc(S(=O)(=O)c2cc3ccccc3oc2=O)cc1	2.9	-1.9	2.6	-1.2	18.9	0.6
CC(C)C(=O)Nc1ccc2nn(-c3ccc(F)cc3)nc2c1	-1.6	1.9	91.5*	-1.7	9.6	-4.8
CCN(CC)c1ccc2cc(S(=O)(=O)c3ccc(C)cc3)c(=O)oc2c1	5.7	-73.2	-0.1	30.1*	6.9	-7.0
COC(=O)C1=CNC=C(C(=O)OC)C1c1cccc(OC)c1	-9.8	-45.2	195.4*	1.5	4.3	5.8
CCCc1nc2c(=O)n(C)c(=O)nc-2n(C)n1	/	/	-3.7	/	13.4	/
CN(C)S(=O)(=O)c1cccc(NC(=S)N/N=C/c2ccco2)c1	-1.7	-0.4	4.4	-0.1	52.0*	5.6
CCOc1ccc(/C=C2\SC(N3CCc4ccccc4C3)=NC2=O)cc1	4.4	2.5	0.5	-2.2	12.6	-12.8
CN[C@@H](C)C(=O)NC[C@H]1O[C@@H](n2cnc3c(=O)[nH]c(N)nc32)[C@H](O)[C@@H]1O	/	/	1.1	/	/	/
O=C(O)CCN1CC2([N+](=O)[O-])C=CC(=O)C([N+](=O)[O-])(C1)C2CC(=O)c1ccccc1 (stereo not drawn)	-5.2	1.1	-0.8	-1.2	7.0	9.6
O=C(/C=C/c1ccco1)NC(=S)Nc1ccccn1	?	1.6	0.9	-2.7	40.2*	-1.6

Screening data as filed in PubChem.
